Assay results as given in PubChem BioAssay.
For some of these results: Entries with a potency or affinity are not part of this list. Calls of active or inactive are those of the source.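 Rule for the calls, unless noted: active = calcium signal cut by more than 3 SD below the full-agonist control yet still positive, in both repeats and the earlier primary screen; inactive = the rest.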

Experiments:
[1] = tested on: TRPC4 beta (transient receptor potential cation channel C4), mouse; assay: activators of mouse TRPC4 channel, confirmation, cell-based, Fluo4 calcium, HEK293 TRPC4beta/mu-opioid, duplicates, 10 µM (AID 2426;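 active = fluorescence ratio normalized to control raised more than 50% in primary screen plus both repeat runs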); conditions: Fluo4 calcium fluorescence, at 10 µM; active compounds read high
[2] = tested on: transient receptor potential cation channel C4 beta (TRPC4), mouse; assay: activators of mouse TRPC4 channel, confirmation, cell-based, second round, Fluo4, HEK293 TRPC4beta/mu-opioid, 1 µM (AID 2461;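 active = primary screen active and over 50% activation in each of two duplicate runs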); conditions: Fluo4 calcium fluorescence, at 1 µM; active compounds read high
[3] = tested on: TRPC4 (transient receptor potential cation channel C4 beta), mouse; assay: positive allosteric modulators of mouse TRPC4, confirmation, cell-based, second round, Fluo-4, HEK293 TRPC4beta/mu-opioid, 1 µM (AID 2554;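 active = primary screen hit whose fluorescence ratio, in both repeats, exceeds the weak agonist control mean by 3 SD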); conditions: DAMGO EC20, Fluo-4 calcium flux, at 1 µM; active compounds read high
[4] = tested on: TRPC4 beta (transient receptor potential cation channel C4), mouse; assay: positive allosteric modulators of mouse TRPC4, confirmation, cell-based, Fluo-4, HEK293 TRPC4beta/mu-opioid (AID 2555;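 active = primary screen hit whose calcium fluorescence ratio, in both repeats, exceeds the weak agonist control mean by 3 SD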); conditions: DAMGO EC20, Fluo-4 calcium flux, at 10 µM; active compounds read high
[5] = target: Short transient receptor potential channel 4 (Mus musculus) (UniProt Q9QUQ5); assay: inhibitors of mouse TRPC4 channel, confirmation, cell-based, Fluo4, HEK293 TRPC4beta/mu-opioid (AID 2636); conditions: DAMGO, Fluo4 calcium flux, at 10 µM; active compounds read high
Short transient receptor potential channel 4 (Mus musculus), sequence (Q9QUQ5 whole entry, looked up): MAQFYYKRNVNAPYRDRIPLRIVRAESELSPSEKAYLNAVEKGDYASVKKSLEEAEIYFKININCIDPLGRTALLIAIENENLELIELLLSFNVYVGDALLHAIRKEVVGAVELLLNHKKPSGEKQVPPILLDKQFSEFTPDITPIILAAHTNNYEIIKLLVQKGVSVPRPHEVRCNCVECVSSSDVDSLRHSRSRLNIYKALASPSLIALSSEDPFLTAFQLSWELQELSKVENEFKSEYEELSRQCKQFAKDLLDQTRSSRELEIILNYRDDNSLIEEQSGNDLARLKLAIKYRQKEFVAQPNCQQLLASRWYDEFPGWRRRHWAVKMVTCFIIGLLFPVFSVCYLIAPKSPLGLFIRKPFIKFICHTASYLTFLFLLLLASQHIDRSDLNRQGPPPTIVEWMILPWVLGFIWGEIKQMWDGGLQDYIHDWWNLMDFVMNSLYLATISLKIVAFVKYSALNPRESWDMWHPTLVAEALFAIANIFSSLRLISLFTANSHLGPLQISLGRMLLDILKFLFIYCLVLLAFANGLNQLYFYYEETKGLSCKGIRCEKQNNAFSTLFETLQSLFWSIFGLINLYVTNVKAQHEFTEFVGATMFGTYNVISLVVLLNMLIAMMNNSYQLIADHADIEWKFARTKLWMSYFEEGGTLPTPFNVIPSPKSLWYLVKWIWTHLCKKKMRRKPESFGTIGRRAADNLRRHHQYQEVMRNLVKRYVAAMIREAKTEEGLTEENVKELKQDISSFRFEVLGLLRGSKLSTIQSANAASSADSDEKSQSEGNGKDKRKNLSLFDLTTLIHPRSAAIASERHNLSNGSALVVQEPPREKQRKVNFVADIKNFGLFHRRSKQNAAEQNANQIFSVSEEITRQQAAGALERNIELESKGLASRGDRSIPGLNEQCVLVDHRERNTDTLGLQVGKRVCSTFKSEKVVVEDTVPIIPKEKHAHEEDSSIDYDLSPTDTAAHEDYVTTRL

[6] = target: Short transient receptor potential channel 4 (Mus musculus) (UniProt Q9QUQ5); assay: inhibitors of mouse TRPC4 channel, confirmation, cell-based, second round, Fluo4, HEK293 TRPC4beta/mu-opioid, 1 µM (AID 2637;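 active = calcium signal ratio cut to more than 3 SD under the fully stimulated control mean yet still positive, in both repeats and the primary screen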;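 for inhibition: percent of integrated ratio relative to wells lacking test compound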); conditions: Fluo4 calcium flux, DAMGO, at 1 µM; active compounds read high
[7] = target: Short transient receptor potential channel 4 (Mus musculus) (UniProt Q9QUQ5); assay: mouse TRPC4 channel activators, dose response, cell-based, HEK293 TRPC4/mu-opioid, Fluo-4 calcium (AID 434937;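 active = primary screen activator hit with a dose response curve and TRPC4 channel activation at any tested dose; inactive = no activation, no dose response, or not a primary hit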)
[8] = target: Short transient receptor potential channel 4 (Mus musculus) (UniProt Q9QUQ5); assay: TRPC4 positive allosteric modulators, dose response, cell-based, HEK293 TRPC4/mu-opioid, Fluo-4 calcium, EC20 DAMGO (AID 434941;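 active = earlier screen potentiator hit that boosts the TRPC4 ion channel at some dose, with a dose response; inactive = no potentiation, no dose response, or not a prior hit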;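 note: calcium entry triggered by an EC20 dose of DAMGO at the co-expressed mu-opioid receptor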)
[9] = target: Short transient receptor potential channel 6 (Mus musculus) (UniProt Q61143); assay: inhibition of mouse TRPC6 channel, confirmation, selectivity assay for TRPC4 inhibitor project, cell-based, HEK293, membrane potential dye, duplicate (AID 434948;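 active = active in primary screen and both duplicates, each dropping signal beyond three positive-control SD with fluorescence still positive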); conditions: HEK293 TRPC6, membrane potential dye fluorescence, at 10 µM, stimulated with maximal-effect acetylcholine; active compounds read high
Short transient receptor potential channel 6 (Mus musculus), sequence (Q61143 whole entry, looked up): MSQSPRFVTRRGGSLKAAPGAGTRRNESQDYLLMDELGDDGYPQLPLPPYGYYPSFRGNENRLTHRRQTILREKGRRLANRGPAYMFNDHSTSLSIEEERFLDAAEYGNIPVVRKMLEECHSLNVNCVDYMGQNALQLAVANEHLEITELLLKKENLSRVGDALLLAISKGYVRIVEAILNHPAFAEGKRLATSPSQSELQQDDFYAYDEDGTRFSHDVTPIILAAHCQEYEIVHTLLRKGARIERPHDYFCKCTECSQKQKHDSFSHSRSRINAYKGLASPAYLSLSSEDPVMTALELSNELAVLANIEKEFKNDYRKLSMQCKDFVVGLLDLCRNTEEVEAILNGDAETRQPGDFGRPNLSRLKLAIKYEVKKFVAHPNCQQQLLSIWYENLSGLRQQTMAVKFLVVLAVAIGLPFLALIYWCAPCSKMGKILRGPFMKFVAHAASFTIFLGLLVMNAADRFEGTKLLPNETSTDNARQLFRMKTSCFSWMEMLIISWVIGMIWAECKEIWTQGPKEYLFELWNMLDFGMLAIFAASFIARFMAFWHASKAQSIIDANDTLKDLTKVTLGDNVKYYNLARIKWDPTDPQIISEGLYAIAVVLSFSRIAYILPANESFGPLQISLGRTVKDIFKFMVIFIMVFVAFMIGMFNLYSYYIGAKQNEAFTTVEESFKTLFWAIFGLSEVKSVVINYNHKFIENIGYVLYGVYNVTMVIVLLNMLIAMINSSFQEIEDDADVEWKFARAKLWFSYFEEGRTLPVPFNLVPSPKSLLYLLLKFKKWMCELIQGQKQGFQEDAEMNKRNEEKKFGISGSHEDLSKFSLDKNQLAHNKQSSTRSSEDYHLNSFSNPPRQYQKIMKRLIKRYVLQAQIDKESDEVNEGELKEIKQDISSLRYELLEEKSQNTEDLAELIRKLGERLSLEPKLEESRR

[10] = target: Short transient receptor potential channel 6 (Mus musculus) (UniProt Q61143); assay: activation of mouse TRPC6 channel, confirmation, selectivity assay for TRPC4 activator project, cell-based, HEK293, membrane potential dye, duplicate (AID 434950;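 active = membrane potential signal rise above negative control mean plus 3 SD in both duplicates, also active in the earlier TRPC4 screen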); conditions: HEK293 TRPC6, membrane potential fluorescence, at 10 µM; active compounds read high
[11] = target: Short transient receptor potential channel 6 (Mus musculus) (UniProt Q61143); assay: TRPC6 potentiation by TRPC4 potentiator hits, confirmation, selectivity assay for TRPC4 potentiator project, HEK293 cells, membrane potential dye, duplicate (AID 434952;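 active = compound raising the membrane signal above positive-control mean plus 3 SD in both repeats, and a primary screen hit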); conditions: HEK293 TRPC6, membrane potential dye fluorescence, at 10 µM, maximal acetylcholine added after compound; active compounds read high
[12] = target: Short transient receptor potential channel 4 (Mus musculus) (UniProt Q9QUQ5); assay: calcium flux activators in TRPC4/5HT1a cells, counter-screen for TRPC4 activator project, cell-based, second counter screen, HEK293 TRPC4/5HT1a, Fluo-4 (AID 434977;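 active = calcium signal rise above buffer-control mean plus 5 SD in both duplicates, and also a hit in the primary screen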); conditions: Fluo-4 calcium flux, at 10 µM; active compounds read high
[13] = calcium flux inhibitors in TRPC4/5HT1a cells, confirmation, counter-screen for TRPC4 inhibitor project, cell-based, second counter screen, HEK293 TRPC4/5HT1a, Fluo-4 (AID 434978;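 active = primary screen active whose calcium signal fell more than 3 SD beyond the full-serotonin control mean in both duplicate plates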;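 for outcome: serotonin given first at submaximal then at maximal dose after compound preincubation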); conditions: Fluo-4 calcium flux, at 10 µM, serotonin added to trigger calcium flux; active compounds read high
[14] = tested on: TRPC4 (mouse), co-expressed with 5HT1a in HEK293; assay: calcium flux potentiators in TRPC4/5HT1a cells, confirmation, counter-screen for TRPC4 potentiator project, cell-based, second counter screen, HEK293 TRPC4/5HT1a, Fluo-4 (AID 434979;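 active = signal rise over 3 SD above mean of control wells given weak agonist, in both repeats and first screen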); conditions: Fluo-4 calcium flux, at 10 µM, serotonin added at its EC20 dose; active compounds read high
[15] = calcium flux activation in mu-opioid HEK293 cells, confirmation, counter-screen for TRPC4 activator project, cell-based, HEK293 mu-opioid receptor line (AID 449723;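 active = hit in primary screen, with calcium signal over 5 SD above buffer well mean in both duplicates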;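 note: counter screen cells carry the mu-opioid receptor alone and lack TRPC4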); conditions: Fluo-4 calcium fluorescence, at 10 µM; active compounds read high
[16] = calcium flux enhancement in mu-opioid HEK293 cells, confirmation, counter-screen for TRPC4 allosteric potentiator project, cell-based, HEK293 mu-opioid receptor line (AID 449724;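 active = calcium signal rise more than 3 SD above the low-dose agonist control mean, in both duplicate plates and the primary screen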); conditions: Fluo-4 calcium flux, at 10 µM, compound added before EC20 DAMGO stimulus; active compounds read high

Cc1c(CCOC(=O)c2ccc([N+](=O)[O-])cc2)sc[n+]1CC(=O)c1ccccc1
active: inhibition [5] 92% | inhibition [13] 42.9%
inactive: outcome [1] | outcome [2] | outcome [3] | outcome [4] | outcome [6] | outcome [7] | outcome [8] | outcome [9] | outcome [10] | outcome [11] | outcome [12] | outcome [14] | outcome [15] | outcome [16]

CCCCn1c(NC(=O)c2ccccc2)nc2ccccc21
inactive: outcome [1] | outcome [2] | outcome [3] | outcome [5] | outcome [6] | outcome [7] | outcome [8] | outcome [9] | outcome [10] | outcome [11] | outcome [12] | outcome [13] | outcome [14] | outcome [15] | outcome [16]
active: potentiation [4] 20%

CCOc1ccc2c(C)nc(NC3=NC(C)(C)C=C(C)N3)nc2c1
active: inhibition [5] 96% | inhibition [6] 37%
inactive: outcome [1] | outcome [2] | outcome [3] | outcome [4] | outcome [7] | outcome [8] | outcome [9] | outcome [10] | outcome [11] | outcome [12] | outcome [13] | outcome [14] | outcome [15] | outcome [16]

COc1cc(C(=O)N(CCc2ccccc2)C2=CC3CCC(C2)N3C)cc(OC)c1OC (stereo unspecified)
inactive: outcome [1] | outcome [2] | outcome [3] | outcome [4] | outcome [5] | outcome [7] | outcome [8] | outcome [9] | outcome [10] | outcome [11] | outcome [12] | outcome [13] | outcome [14] | outcome [15] | outcome [16]
active: inhibition [6] 54%

Cc1cc(NCc2ccccc2)nc(N2CCOCC2)n1
active: inhibition [5] 95% | inhibition [6] 40% | inhibition [13] 26.5%
inactive: outcome [1] | outcome [2] | outcome [3] | outcome [4] | outcome [7] | outcome [8] | outcome [9] | outcome [10] | outcome [11] | outcome [12] | outcome [14] | outcome [15] | outcome [16]

COc1cc(CNCCCN2CCOCC2)cc(Br)c1OCc1ccc(Cl)cc1
inactive: outcome [1] | outcome [2] | outcome [3] | outcome [4] | outcome [5] | outcome [6] | outcome [7] | outcome [8] | outcome [10] | outcome [11] | outcome [12] | outcome [14] | outcome [15] | outcome [16]
active: inhibition [9] 51% | inhibition [13] 23.6%

Cc1ccc(OCCn2c(C)nc3ccccc32)cc1
active: inhibition [5] 94% | inhibition [6] 61% | inhibition [13] 13%
inactive: outcome [1] | outcome [2] | outcome [3] | outcome [4] | outcome [7] | outcome [8] | outcome [9] | outcome [10] | outcome [11] | outcome [12] | outcome [14] | outcome [15] | outcome [16]

COc1ccc(NC(=O)c2c[nH]n3c(=O)cc(C4CCN(C(=O)OC(C)(C)C)CC4)nc23)cc1Cl
inactive: outcome [1] | outcome [2] | outcome [3] | outcome [4] | outcome [7] | outcome [8] | outcome [9] | outcome [10] | outcome [11] | outcome [12] | outcome [14] | outcome [15] | outcome [16]
active: inhibition [5] 86% | inhibition [6] 41% | inhibition [13] 40.1%

CCCCCC[N+](C)(C)CC/C=C1/c2ccccc2Sc2ccc(Cl)cc21
active: inhibition [5] 83% | inhibition [6] 61% | inhibition [9] 42.5% | inhibition [13] 31.8%
inactive: outcome [1] | outcome [2] | outcome [3] | outcome [4] | outcome [7] | outcome [8] | outcome [10] | outcome [11] | outcome [12] | outcome [14] | outcome [15] | outcome [16]

O=C(CSc1nnc(-c2ccc(Cl)cc2Cl)n1C1CCCCC1)NC1CCS(=O)(=O)C1 (stereo unspecified)
active: inhibition [5] 82%
inactive: outcome [1] | outcome [2] | outcome [3] | outcome [4] | outcome [6] | outcome [7] | outcome [8] | outcome [9] | outcome [10] | outcome [11] | outcome [12] | outcome [13] | outcome [14] | outcome [15] | outcome [16]

S=C(Nc1ccccc1)Nc1cc(Cl)ccc1Oc1ccccc1
inactive: outcome [1] | outcome [2] | outcome [3] | outcome [4] | outcome [6] | outcome [7] | outcome [8] | outcome [9] | outcome [10] | outcome [11] | outcome [12] | outcome [14] | outcome [15] | outcome [16]
active: inhibition [5] 78% | inhibition [13] 40.2%

COc1cc(CNCCc2ccc(F)cc2)ccc1OCc1ccc(Cl)nc1
active: inhibition [5] 84% | inhibition [9] 40.5%
inactive: outcome [1] | outcome [2] | outcome [3] | outcome [4] | outcome [6] | outcome [7] | outcome [8] | outcome [10] | outcome [11] | outcome [12] | outcome [13] | outcome [14] | outcome [15] | outcome [16]

Cc1cc(-c2sccc2C)nc(-n2cccc2)n1
inactive: outcome [1] | outcome [2] | outcome [3] | outcome [4] | outcome [6] | outcome [7] | outcome [8] | outcome [9] | outcome [10] | outcome [11] | outcome [12] | outcome [13] | outcome [14] | outcome [15] | outcome [16]
active: inhibition [5] 91%

COc1ccccc1Nc1nc(NCC2CCCO2)c2ccccc2n1 (stereo unspecified)
inactive: outcome [1] | outcome [2] | outcome [3] | outcome [4] | outcome [7] | outcome [8] | outcome [10] | outcome [11] | outcome [12] | outcome [14] | outcome [15] | outcome [16]
active: inhibition [5] 91% | inhibition [6] 50% | inhibition [9] 10% | inhibition [13] 31.5%

OCC(Cc1ccccc1)NCc1ccccc1C(F)(F)F (stereo unspecified)
active: inhibition [5] 60%
inactive: outcome [1] | outcome [2] | outcome [3] | outcome [4] | outcome [6] | outcome [7] | outcome [8] | outcome [9] | outcome [10] | outcome [11] | outcome [12] | outcome [13] | outcome [14] | outcome [15] | outcome [16]

CSC1=NC2(CCCCC2)C2=C(CCCC2)N1
inactive: outcome [1] | outcome [2] | outcome [3] | outcome [4] | outcome [6] | outcome [7] | outcome [8] | outcome [9] | outcome [10] | outcome [11] | outcome [12] | outcome [14] | outcome [15] | outcome [16]
active: inhibition [5] 96% | inhibition [13] 33%
